This is part of a sample that, as a whole, favours compounds with a hit. Of some 79,000 tested, about 15% had one in any assay. Unmarked numbers belong to inactive results. Activity calls are given as the source filed them. No stated cut-off is given here; in the data, active means growth inhibition above about 70%; inactive means the rest.

In PubChem BioAssay (NCI) one finds growth inhibition data, which are given here for ten compounds.

A short description of test [1]: NCI Yeast Anticancer Drug Screen. Data for the rad50 strain (AID 155).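 Further: 0% = growth of vehicle-only cultures of the same strain.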 The note with it: S. cerevisiae rad50 strain growth inhibition, active compounds read high. The essentials: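 Readout: growth inhibition relative to vehicle-treated cultures. Compound exposure was carried out in a genetically defined yeast strain deficient in DNA damage repair.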
The nature of test [2]: NCI Yeast Anticancer Drug Screen. Data for the mec2-1 strain (AID 157). The note with it: S. cerevisiae mec2-1 strain, active compounds read high. The essentials: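 Cells of the genetically defined mec2-1 yeast strain are incubated with test compound. Inhibition of growth is calculated against vehicle-treated controls.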
Test [3] in a line: NCI Yeast Anticancer Drug Screen. Data for the sgs1 mgt1 strain (AID 161).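 Further: 0% = growth of cultures given vehicle only.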 The note with it: S. cerevisiae sgs1 mgt1 strain, active compounds read high. The essentials:
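Test agents were incubated with a DNA-repair-mutant yeast strain. Growth was then read and compared against vehicle-treated controls.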

Test [4] is described as follows: NCI Yeast Anticancer Drug Screen. Data for the cln2 rad14 strain (AID 165).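 Further: 0% = growth equal to vehicle treated cultures.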 The note with it: S. cerevisiae cln2 rad14 strain, active compounds read high. The essentials:
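The screen exposed genetically defined yeast (cln2 rad14) to test compounds and scored growth inhibition relative to vehicle-treated controls.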

The nature of test [5]: NCI Yeast Anticancer Drug Screen. Data for the bub3 strain (AID 167). The note with it: S. cerevisiae bub3 mutant strain, active compounds read high. In a few lines: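 Readout: yeast growth inhibition, expressed relative to vehicle-only wells. The test organism is a mutant strain from a panel with lesions in DNA repair or checkpoint genes.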
The nature of test [6]: NCI Yeast Anticancer Drug Screen. Data for the mlh1 rad18 strain (AID 175). The note with it: S. cerevisiae mlh1 rad18 strain growth inhibition, active compounds read high. In a few lines:
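Compound-treated yeast growth, normalised to vehicle controls. Strain bears defined DNA repair mutations.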

The mark [7] stands for this setting: at 5.0 µM (retest, dose inferred, filed as 0.5).
Where [8] appears, read: at 50.0 µM (retest, dose inferred, filed as 5.0).

Turning to `O/N=C(/Cc1nc2cc(Cl)c(Cl)cc2nc1C/C(=N/O)c1ccncc1)c1ccncc1`, the growth inhibition in test [1] (setting [7]) is 5%; in test [1] (setting [8]) it was 65%; in test [1] (at 50.0 µM), 82.2% (active); in test [2] (setting [7]) it was 11%; in test [2] (setting [8]), 77% (active); in test [2] (at 50.0 µM) it was 87.6% (active). Further, the growth inhibition was 4% in test [3] (setting [7]); 55% in test [3] (setting [8]); 79% (active) in test [3] (at 50.0 µM); 6% in test [4] (setting [7]); 68% in test [4] (setting [8]); 84.5% (active) in test [4] (at 50.0 µM). The growth inhibition was 5% in test [5] (setting [7]); 77% (active) in test [5] (setting [8]); 74% (active) in test [5] (at 50.0 µM); 1% in test [6] (setting [7]); 47% in test [6] (setting [8]); 89.5% (active) in test [6] (at 50.0 µM).
As for `COc1ccccc1C(=O)Nc1ccc(Cl)c(C(=O)OC(C)C)c1`, the growth inhibition in test [1] (setting [7]) is 16%; in test [1] (setting [8]), 33%; in test [1] (at 50.0 µM), -1.8%; in test [2] (setting [7]) it was 7%; in test [2] (setting [8]), 20%; in test [2] (at 50.0 µM) it was 22.2%. For the same compound, the growth inhibition is 14% in test [3] (setting [7]); -32% in test [3] (setting [8]); 70.8% (active) in test [3] (at 50.0 µM); 14% in test [4] (setting [7]); 38% in test [4] (setting [8]); 58.6% in test [4] (at 50.0 µM). The growth inhibition in test [5] (setting [7]) is 13%; in test [5] (setting [8]), 47%; in test [5] (at 50.0 µM), 73.2% (active); in test [6] (setting [7]), 15%; in test [6] (setting [8]) it was 65%; in test [6] (at 50.0 µM) it was 28.7%.
For `CC(CC(C)[C@H]1CCC2[C@H]3C(CC[C@@]21C)[C@@]1(C)CCC(O)C[C@H]1C[C@@H]3O)C(=O)O` (stereo not given in full), the growth inhibition in test [1] (setting [7]) was 10%; in test [1] (setting [8]), 97% (active); in test [1] (at 50.0 µM), 98.4% (active); in test [2] (setting [7]), -7%; in test [2] (setting [8]) it was 98% (active); in test [2] (at 50.0 µM), 97.5% (active). Further, the growth inhibition was -4% in test [3] (setting [7]); 97% (active) in test [3] (setting [8]); 98.7% (active) in test [3] (at 50.0 µM); -4% in test [4] (setting [7]); 99% (active) in test [4] (setting [8]); 97.1% (active) in test [4] (at 50.0 µM). Further, the growth inhibition was -20% in test [5] (setting [7]); 98% (active) in test [5] (setting [8]); 99% (active) in test [5] (at 50.0 µM); 14% in test [6] (setting [7]); 98% (active) in test [6] (setting [8]); 98.2% (active) in test [6] (at 50.0 µM).
Take `c1ccc2c(c1)CCCc1cc3ccccc3nc1-2`: the growth inhibition in test [1] (setting [7]) is 27%; in test [1] (setting [8]) it was 96% (active); in test [1] (at 50.0 µM), 84.8% (active); in test [2] (setting [7]), -30%; in test [2] (setting [8]), 98% (active); in test [2] (at 50.0 µM) it was 92.8% (active). For the same compound, the growth inhibition in test [3] (setting [7]) is -1%; in test [3] (setting [8]), 96% (active); in test [3] (at 50.0 µM), 93% (active); in test [4] (setting [7]), -12%; in test [4] (setting [8]) it was 96% (active); in test [4] (at 50.0 µM), 92% (active). Further, the growth inhibition is 18% in test [5] (setting [7]); 97% (active) in test [5] (setting [8]); 91.9% (active) in test [5] (at 50.0 µM); -36% in test [6] (setting [7]); 96% (active) in test [6] (setting [8]); 89.7% (active) in test [6] (at 50.0 µM).
For the compound `O=[N+]([O-])/C=C/c1cc2ccccc2[nH]1`, the growth inhibition in test [1] (setting [7]) was 6%; in test [1] (setting [8]), 99% (active); in test [1] (at 50.0 µM), 99.5% (active); in test [2] (setting [7]) it was -6%; in test [2] (setting [8]) it was 100% (active); in test [2] (at 50.0 µM) it was 99.5% (active). In addition, the growth inhibition in test [3] (setting [7]) was 9%; in test [3] (setting [8]), 99% (active); in test [3] (at 50.0 µM) it was 99.4% (active); in test [4] (setting [7]) it was 11%; in test [4] (setting [8]), 99% (active); in test [4] (at 50.0 µM), 96.5% (active). Moreover, the growth inhibition in test [5] (setting [7]) was -8%; in test [5] (setting [8]) it was 100% (active); in test [5] (at 50.0 µM) it was 99.5% (active); in test [6] (setting [7]), 16%; in test [6] (setting [8]), 99% (active); in test [6] (at 50.0 µM) it was 99.2% (active).
For `O=C(Nc1ccc(S(=O)(=O)NC2CCCCC2)cc1)OC1CCCCCCC1`, the growth inhibition in test [1] (setting [7]) was 69%; in test [1] (setting [8]) it was 74% (active); in test [1] (at 50.0 µM) it was 72% (active); in test [2] (setting [7]) it was 99% (active); in test [2] (setting [8]) it was 81% (active); in test [2] (at 50.0 µM), 53.2%. In addition, the growth inhibition was 72% (active) in test [3] (setting [7]); 40% in test [3] (setting [8]); 77.6% (active) in test [3] (at 50.0 µM); 12% in test [4] (setting [7]); 75% (active) in test [4] (setting [8]); 75% (active) in test [4] (at 50.0 µM). Besides, the growth inhibition was 92% (active) in test [5] (setting [7]); 79% (active) in test [5] (setting [8]); 67% in test [5] (at 50.0 µM); 90% (active) in test [6] (setting [7]); 58% in test [6] (setting [8]); 76.7% (active) in test [6] (at 50.0 µM).
For the compound `NCCOB(c1ccccc1)c1ccccc1`, the growth inhibition in test [1] (setting [7]) was 12%; in test [1] (setting [8]), 99% (active); in test [1] (at 50.0 µM), 53.1%; in test [2] (setting [7]), 0%; in test [2] (setting [8]), 99% (active); in test [2] (at 50.0 µM), 54.2%. The growth inhibition in test [3] (setting [7]) was 3%; in test [3] (setting [8]), 99% (active); in test [3] (at 50.0 µM) it was 50.5%; in test [4] (setting [7]), 8%; in test [4] (setting [8]) it was 99% (active); in test [4] (at 50.0 µM), 99% (active). Also, the growth inhibition in test [5] (setting [7]) is 1%; in test [5] (setting [8]) it was 99% (active); in test [5] (at 50.0 µM) it was 99.3% (active); in test [6] (setting [7]) it was 5%; in test [6] (setting [8]), 99% (active); in test [6] (at 50.0 µM) it was 51.3%.
Regarding `CC(Cc1ccccc1)NN1CCOC(c2ccccc2)C1C` (stereo not given), the growth inhibition in test [1] (setting [7]) is 2%; in test [1] (setting [8]), 66%; in test [1] (at 50.0 µM), 32.1%; in test [2] (setting [7]), -2%; in test [2] (setting [8]), 56%; in test [2] (at 50.0 µM) it was 56.8%. Moreover, the growth inhibition is 0% in test [3] (setting [7]); 78% (active) in test [3] (setting [8]); 64.2% in test [3] (at 50.0 µM); -1% in test [4] (setting [7]); 16% in test [4] (setting [8]); 13.1% in test [4] (at 50.0 µM). The growth inhibition in test [5] (setting [7]) is 9%; in test [5] (setting [8]), 59%; in test [5] (at 50.0 µM) it was 46%; in test [6] (setting [7]) it was -3%; in test [6] (setting [8]), 72% (active); in test [6] (at 50.0 µM) it was 73% (active).
Take `CC(Nc1ccc(S(=O)(=O)Nc2ncccn2)cc1)c1ccc2cccnc2c1O` (stereo not given): the growth inhibition in test [1] (setting [7]) is 38%; in test [1] (setting [8]) it was 99% (active); in test [1] (at 50.0 µM), 99.5% (active); in test [2] (setting [7]), 2%; in test [2] (setting [8]), 99% (active); in test [2] (at 50.0 µM) it was 99.5% (active). The growth inhibition in test [3] (setting [7]) was 11%; in test [3] (setting [8]) it was 99% (active); in test [3] (at 50.0 µM), 98.5% (active); in test [4] (setting [7]), 19%; in test [4] (setting [8]), 99% (active); in test [4] (at 50.0 µM) it was 96.7% (active). The growth inhibition in test [5] (setting [7]) was 11%; in test [5] (setting [8]), 99% (active); in test [5] (at 50.0 µM), 99.3% (active); in test [6] (setting [7]), 14%; in test [6] (setting [8]), 98% (active); in test [6] (at 50.0 µM) it was 99.2% (active).
`COc1ccc(CN2COc3c(cc(Cl)c4cccnc34)C2)cc1`: the growth inhibition was 6% in test [1] (setting [7]); 98% (active) in test [1] (setting [8]); 99.5% (active) in test [1] (at 50.0 µM); -2% in test [2] (setting [7]); 91% (active) in test [2] (setting [8]); 99.6% (active) in test [2] (at 50.0 µM). Further, the growth inhibition in test [3] (setting [7]) is 1%; in test [3] (setting [8]), 98% (active); in test [3] (at 50.0 µM) it was 99.7% (active); in test [4] (setting [7]), 4%; in test [4] (setting [8]) it was 99% (active); in test [4] (at 50.0 µM), 99.2% (active). Moreover, the growth inhibition in test [5] (setting [7]) is -2%; in test [5] (setting [8]), 99% (active); in test [5] (at 50.0 µM) it was 99.4% (active); in test [6] (setting [7]), 8%; in test [6] (setting [8]), 99% (active); in test [6] (at 50.0 µM), 99.5% (active).
